Assay results as given in PubChem BioAssay AID504692 (The Scripps Research Institute Molecular Screening Center, 2011).
Hit rate of the full screen: of about 340,000 compounds, about 2,000 (0.59%) were called active. This excerpt belongs to a sample that is enriched for actives. Values without a mark were called inactive. Rule as the data show it: active = activation mostly above about 9.5% (no sharp cut-off); inactive = mostly below about 7.6%.

Target: 5-hydroxytryptamine receptor 5A (Homo sapiens) (UniProt P47898)
Test: HTR5A agonists in luminescence cell assay, primary screen, counter-screen for OPRM1-OPRD1 heterodimer agonist project, full-deck HTS (AID 504692);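 also: 0% = cells with vehicle only and 100% = reference agonist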
Conditions: cell-based, at 9.3 µM, active compounds read high

Sequence of 5-hydroxytryptamine receptor 5A (Homo sapiens) (P47898 whole entry, looked up): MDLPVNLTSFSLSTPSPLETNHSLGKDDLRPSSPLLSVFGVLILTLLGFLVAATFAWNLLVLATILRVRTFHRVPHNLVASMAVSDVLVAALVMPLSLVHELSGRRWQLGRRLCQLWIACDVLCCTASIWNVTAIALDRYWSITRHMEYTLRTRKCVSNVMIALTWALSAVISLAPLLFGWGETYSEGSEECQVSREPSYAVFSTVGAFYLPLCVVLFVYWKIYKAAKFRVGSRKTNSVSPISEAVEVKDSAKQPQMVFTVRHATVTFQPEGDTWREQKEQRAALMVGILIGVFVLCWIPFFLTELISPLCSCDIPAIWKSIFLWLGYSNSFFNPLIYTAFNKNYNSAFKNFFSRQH

Compound | activation
Cc1ccc(/C=N/NC(=O)C(NC(=O)c2ccccc2)c2n[nH]c(=O)c3ccccc23)cc1 (stereo unspecified) | 3%
O=C(COC(=O)/C=C/c1ccc(S(=O)(=O)N2CCCCCC2)cc1)NCc1ccccc1Cl | -5.05%
O=C(COc1ccccc1)N1CCN=C1SCc1cccc(F)c1 | 8.07%
COc1cc(-c2c(-c3ccc4c(c3)OCO4)noc2C)ccc1F | -0.29%
NS(=O)(=O)c1ccc(CNC(=S)NC(=O)c2ccco2)cc1 | -0.69%
CC1=C(C)CC2C(=O)N(c3cccc4ccccc34)C(=O)C2C1 (stereo unspecified) | 1.96%
CCOc1ncccc1C(=O)Nc1ccc2c(c1)OCCO2 | 0.83%
CCc1c(C)c2c(C)[nH]nc2oc1=O | 2.29%
COc1cc2c(cc1OC)C1C(=O)c3cc(OS(C)(=O)=O)c(OC)cc3C1N(C)C2=O (stereo unspecified) | -2.76%
CC[C@]12c3[nH]c4ccc(Cl)cc4c3CCN1C(=O)[C@@H](CC(=O)NCCCOC)C[C@@H]2C(=O)N1CCN(C(=O)c2ccco2)CC1 | -0.61%
CCOc1cc(/C=C2/N=C(c3ccc(C(C)(C)C)cc3)OC2=O)cc(Cl)c1OS(C)(=O)=O | 13.3% (active)
O=C(COc1ccccc1Cl)Nn1cnnc1 | 0.57%
CCSc1nc(O)c(C(c2cccc(OC)c2)c2c(O)nc(SCC)[nH]c2=O)c(=O)[nH]1 | 6.11%
COc1ccc(C(=O)NC(C)c2nccs2)cc1OC1CCN(C(C)C)CC1 (stereo unspecified) | 0.03%
COc1ccc(S(=O)(=O)N2CCN(CC(=O)N3c4ccccc4CC3C)CC2)cc1OC (stereo unspecified) | 22.4% (active)
COc1cccc(CCNC(=O)COc2cccc3c2OC(C)(C)C3)c1 | 10.4% (active)
COc1ccc(COC(=O)NC(C(=O)O)c2ccccc2)cc1 (stereo unspecified) | -0.04%
O=C(CCS(=O)(=O)c1cccc2nsnc12)N1CCN(c2ccccc2F)CC1 | 5.73%
CCc1c(Nc2ccccc2Cl)nc(N)[nH]c1=O | -3.6%
Nc1ccc2nn(-c3ccc(Cl)cc3)nc2c1 | 3.34%
O=C(CC(Cc1ccccc1)C(=O)O)NCCc1ccc2c(c1)OCO2 (stereo unspecified) | 0.52%
COc1cc2c(cc1NC(=O)COC(=O)/C=C/c1ccccc1)oc1ccccc12 | 1.5%
CC(=O)c1cccc(NC(=O)C2CCN(C(=O)c3ccccc3Cl)CC2)c1 | 1.54%

Compound | activation
O=C(c1ccc(OC2CCN(C(=O)c3cccnc3)CC2)cc1)N1CCCCCC1 | 2.41%
COc1ccc(OC)c(C2C3=C(N=c4s/c(=C\c5cccc(O)c5)c(=O)n42)c2ccccc2CC3)c1 (stereo unspecified) | 13.5% (active)
CS(=O)(=O)c1ccc2c(c1)SC1=NC(=O)/C(=C/c3ccco3)C(=N)N12 | 3.34%
OCC1(CO)CC2(C1)CC(CO)(CO)C2 | -2.41%
O=C(CCl)N(Cc1cccc([N+](=O)[O-])c1)c1cccc(Cl)c1 | 40.9% (active)
COC(=O)c1c(NC(=O)C2CC(C)=C(C)CC2C(=O)O)sc2c1CCCCC2 (stereo unspecified) | 5.77%
CN(Cc1ccco1)S(=O)(=O)c1nnc(NC(=O)c2ccccc2)s1 | 2.57%
C=CCSc1nnc2c(n1)-c1cccc3cccc-2c13 | -0.69%
CN(CC(=O)NCc1ccc(Cl)cc1)S(=O)(=O)c1cccs1 | 1.02%
C/C(=N\NC(=O)CNc1cccc2ccccc12)c1ccc(Br)s1 | 46.5% (active)
COc1ccc(C(=O)NC(=S)Nc2ccc(Cl)cn2)cc1OC | 0.47%
Cc1ccc2nc(-c3ccc(NC(=O)c4cccnc4)cc3)oc2c1 | 1.12%
Cc1cc(C)cc(C(=O)NCC(=O)OCC(=O)N2CCCCC2)c1 | -2.45%
CC(=O)Nc1ccc(N2C(=O)C3C4CC(=O)C(c5ccccc54)C3C2=O)cc1 (stereo unspecified) | -1.72%
CC(C)Oc1ccc(C(=O)NCC(=O)Nc2ccc3c(c2)CCC3)cc1 | -1.62%
CCOc1ccc(NC(=O)Nc2cc(C)on2)cc1 | 14.5% (active)
Cc1ccc(Cn2c(SCC(=O)N/N=C/c3ccccc3OCC(=O)O)nc3ccccc32)cc1 | 13.2% (active)
Cc1cc(C)c(S(=O)(=O)NCC(c2ccc3c(c2)OCO3)N2CCOCC2)c(C)c1 (stereo unspecified) | -4.07%
CC(=O)Nc1ccc(C(=O)Nc2cccc(S(=O)(=O)NC3=NCCC3)c2)cc1 | 1.89%
CC(C)(C)C1C/C(=C/c2ccco2)C(=O)/C(=C/c2ccco2)C1 (stereo unspecified) | 10.1% (active)
Cc1cccc(C)c1OC(=O)CSc1nnc(-c2ccccc2)o1 | 11% (active)
CC(=O)c1c(C)[nH]c(C(=O)OCC(=O)Nc2c(C)n(C)n(-c3ccccc3)c2=O)c1C | 1.57%
COc1ccccc1C(=O)NCCC(=O)NC(C)CCc1ccccc1 (stereo unspecified) | 5.98%
